Measurements from PubChem BioAssay (NCATS).
Inconclusive results are not listed. Unmarked numbers belong to inactive results. Calls of active or inactive are those of the source. Calls come from the whole dose curve.

Assay: Cytotoxicity counterscreen for inhibitors of SARS-CoV-2 cell entry (AID 1645845); note: nearly all actives have a fitted effect of over 50% in size
Conditions: cell viability (SARS-CoV-2 entry assay cells); series mostly up to 57.1 µM; activity change, negative = cytotoxicity: at the top concentration
Procedure, shortened: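 48 h compound treatment (after 1 h preincubation), HEK293-ACE2 cells, 37 C/5% CO2; ATP luminescence endpoint; normalized to cell wells and media blanks.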
% is set by controls: 0 for no effect and ±100 for the full control effect; potency is the fitted concentration of half-maximal effect.

| SMILES | activity change, negative = cytotoxicity | Potency | outcome |
| --- | --- | --- | --- |
| COc1ccc(-n2c(SCCCN3C(=O)c4cccc5cccc(c45)C3=O)nnc2-c2ccncc2)cc1 | -2.21% | – | – |
| CNS(=O)(=O)Nc1nccc(Cc2c(C)c3ccc(Oc4ncccn4)cc3oc2=O)c1F | – | 14.1 µM (active) | – |
| CCN(CC)CCNc1ccc(C)c2sc3ccccc3c(=O)c12 | – | 28.2 µM (active) | – |
| CO[C@H]1/C=C/O[C@@]2(C)Oc3c(C)c(O)c4c(O)c(c(/C=N\N5CCN(C6CCCC6)CC5)c(O)c4c3C2=O)NC(=O)/C(C)=C\C=C\[C@H](C)[C@H](O)[C@@H](C)[C@@H](O)[C@@H](C)[C@H](OC(C)=O)[C@@H]1C | -17.9% | – | – |
| CN(C)Cc1cccc(N=C(c2ccccc2)c2c(O)[nH]c3cc(C(N)=O)ccc23)c1 | -1.23% | – | – |
| O=C(C(c1ccccc1)c1ccccc1)N1CCN(CC(O)COc2cccc3ncccc23)CC1 (configuration not stated) | -23.9% | – | – |
| COc1cc(=C2C=c3ccccc3=N2)[nH]/c1=C/c1[nH]c(C)cc1C | – | 10 µM (active) | – |
| COC(=O)N(CC(=O)O)Cc1cccc(OCc2nc(-c3ccc(Cl)cc3)oc2C)c1 | -13.6% | – | – |
| CCC(C)CNCC(=O)N1CCc2sccc2C1c1cccc(C)n1 (configuration not stated) | 0.183% | – | – |
| Cc1noc2c1-c1ccccc1C(c1ccc(Cl)cc1)=N[C@H]2CC(N)=O | – | – | inactive |
| C[C@@H](Nc1ncnc2[nH]c(-c3ccc(O)cc3)cc12)c1ccccc1 | 3.13% | – | – |
| Cc1ccc(C(=O)Nc2ccc(Oc3cc4cnn(C)c4cc3-c3cn[nH]c3)c(F)c2)c(=O)n1-c1ccc(F)cc1 | -24.5% | – | – |
| COc1cc(N2CCC(N3CCN(C)CC3)CC2)ccc1Nc1ncnc(Nc2ccccc2S(=O)(=O)C(C)C)n1 | -5.36% | – | – |
| CNc1ncc2cc(-c3cc(NC(=O)NCCC(C)(C)C)c(F)cc3C)c(C)nc2n1 | – | – | inactive |
| CC#CC(=O)N1CCC[C@H]1c1nc(-c2ccc(C(=O)Nc3ccccn3)cc2)c2c(N)nccn12 | 2.05% [at 27.1 µM] | – | – |
| O=C(/C=C/N1C[C@H]2C[C@@H]1CN2c1ccccn1)c1ccccc1O | -1.11% | – | – |
| C[C@@H]1CC(=O)Nc2cccc(-c3ccc4c(c3)c(-c3cnn(C)c3)nn4C)c2N1 | 2.23% | – | – |
| COC(=O)N[C@@H](C)CNc1nccc(-c2cn(C(C)C)nc2-c2cc(Cl)cc(NS(C)(=O)=O)c2F)n1 | – | – | inactive |
| CC1=NN(c2ccc(C(=O)O)cc2)C(=O)/C1=C/c1ccc(-c2cc(C)c(C)cc2[N+](=O)[O-])o1 | – | – | inactive |

| SMILES | activity change, negative = cytotoxicity | Potency | outcome |
| --- | --- | --- | --- |
| CCCN(CCC)C(=O)C1=Cc2ccc(-c3ccc(C(=O)N4CCCC4)cc3)cc2N=C(N)C1 | -11.7% | – | – |
| C=C1CCC2[C@](C)(CO)C(O)CC[C@]2(C)C1C/C=C1/C(=O)OCC1O (some centres not stated) | -21% | – | – |
| Cc1c(CN2CCN(C(=O)[C@H](C)O)CC2)sc2c(N3CCOCC3)nc(-c3cnc(N)nc3)nc12 | -13.8% | – | – |
| CC[C@H](NC(=O)[C@H](C)NC)C(=O)N1C[C@@H](O)C[C@H]1Cc1c(-c2[nH]c3cc(F)ccc3c2C[C@@H]2C[C@H](O)CN2C(=O)[C@H](CC)NC(=O)[C@H](C)NC)[nH]c2cc(F)ccc12 | -22.9% | – | – |
| Cc1ccc(-c2nn(C(C)(C)CNC(=O)c3ccncc3)c3ncnc(N)c23)cc1 | -7.22% | – | – |
| Cc1cc(N2CCOCC2)ccc1Nc1nc(NC2CCCCC2)c2[nH]cnc2n1 | -1.54% | – | – |
| CN1CCN(c2nc(C3=C(c4c[nH]c5ccccc45)C(=O)NC3=O)c3ccccc3n2)CC1 | – | – | inactive |
| CCNC(=O)Nc1ccc(Oc2ncnc(N)c2/C=N/OC)cc1Cl | -7.07% | – | – |
| CC1(C)OCCn2c1nc1c(N3CCOCC3)nc(-c3cnc(N)nc3)nc12 | -15.8% | – | – |
| CCOC(=O)C1=CCCCC1S(=O)(=O)Nc1ccc(F)cc1Cl (configuration not stated) | -24.4% | – | – |
| NC(=O)c1cnc2[nH]ccc2c1NC1C2CC3C[C@H]1CC(O)(C3)C2 (some centres not stated) | -11% | – | – |
| Cc1[nH]c(/C=C2\C(=O)Nc3ccc(F)cc32)c(C)c1C(=O)NC[C@H](O)CN1CCOCC1 | -7.38% | – | – |
| O=C(Nc1ccc2[nH]nc(-c3ccncc3)c2c1)[C@@H]1CCN(CC(=O)N2CCN(c3ccc(-c4ncccn4)cc3)CC2)C1 | 1.16% | – | – |
| O=C(NOCC(O)CO)c1ccc(F)c(F)c1Nc1ccc(I)cc1F (configuration not stated) | – | – | inactive |
| Cc1ccc(NC(=O)c2ccc(CN3CCNCC3)cc2)cc1Nc1nccc(-c2cccnc2)n1 | – | 25.1 µM (active) | – |
| C=CC(=O)N1CCC(C2CCNc3c(C(N)=O)c(-c4ccc(Oc5ccccc5)cc4)nn32)CC1 (configuration not stated) | -19.4% | – | – |
| Cc1cc(Nc2ncnc3ccc(NC4=NC(C)(C)CO4)cc23)ccc1Oc1ccn2ncnc2c1 | -9.28% | – | – |
| Cc1cc(-n2c(=O)ccc3cnc4[nH]ccc4c32)ccc1F | – | – | inactive |
